In test [1] the test system is Klebsiella pneumoniae. The note with it: Concentration 32 ug.mL-1; ASSAY_TEST Inhibition of Bacterial Growth; detection method Absorption (OD600); MEDIA CAMHB; plate type 384well; NBS; CORNING #3640; time 18 hr.
The test system of test [2] is Candida albicans. The settings on record: 32 ug/mL.
In test [3] the test system is Cryptococcus neoformans. The note with it: Concentration 32 ug.mL-1; ASSAY_TEST Inhibition of Fungal Growth; detection method Resazurin; Absorption (OD600-OD570); plate type 384well; NBS; CORNING #3640.

Structures are written as SMILES. Results with a measured potency or affinity are listed apart.

The record followed here is ChEMBL document CHEMBL4513134, “CO-ADD screening of University of Queensland (Australia) compounds” (2021).

Regarding `Cn1c([N+](=O)[O-])cnc1C(=O)NCc1ccc(F)cc1`, the Inhibition in test [1] was 15.94%; in test [2], 7.55%; in test [3], -24.39%.

On to `Cn1c([N+](=O)[O-])cnc1C(=O)NCc1ccccn1.O=C(O)C(F)(F)F`, for which the Inhibition was 22.41% in test [1], 4.77% in test [2] and -18.89% in test [3].

On to `Cn1c([N+](=O)[O-])cnc1C(=O)NCc1ccc(OC(F)(F)F)cc1`, for which the figures for the Inhibition in test [1], in test [2] and in test [3] were 21.15%, 21.3% and 2.62%, respectively.

As to `CN(C)C(=O)c1ncc([N+](=O)[O-])n1C`, the Inhibition in test [1] is 22.37%; in test [2], 10.4%; in test [3], -8.01%.

With `Cn1c([N+](=O)[O-])cnc1C(=O)NC1CC1`, the Inhibition in test [1] is 0.14%; in test [2], 5.96%; in test [3], -21.85%.

Consider `Cc1ccc(CCNC(=O)c2ncc([N+](=O)[O-])n2C)cc1`, for which the Inhibition in test [1] is 27.87%; in test [2] it was 12.1%; in test [3], -8.7%.

With `Cn1c([N+](=O)[O-])cnc1C(=O)N1CCCC1`, the Inhibition was 30.2% in test [1], 7.94% in test [2] and -19.05% in test [3].

`Cn1c([N+](=O)[O-])cnc1C(=O)N1CCOCC1`: the Inhibition is 22.51% in test [1], 14.1% in test [2] and -21.61% in test [3].

For the compound `CC(NC(=O)c1ncc([N+](=O)[O-])n1C)c1ccc(F)cc1` (stereo not given), the Inhibition in test [1] was 14.44%; in test [2], 6.03%; in test [3], -25.7%.

`Cn1c([N+](=O)[O-])cnc1C(=O)NCc1cccc(OC(F)(F)F)c1`: the Inhibition in test [1] was 27.4%; in test [2], 11.6%; in test [3] it was -18.54%.
